Screens: PubChem BioAssay, National Center for Advancing Translational Sciences (NCATS)
Hits are enriched below; roughly 19% of the tested compounds scored in any of these assays.
HT1080 IDH1KD tx: qHTS for induction of synthetic lethality in tumor cells producing 2HG: qHTS for the HT-1080-IDH1KD cell line | HT-1080 IDH1 knockdown viability, ATP luminescence, 48 h | Potency, µM (top dose mostly 46.1 µM), without a hit: at the highest dose activity, negative = toxicity, hits mostly cytotoxic | 360,000 tested, 2% active | AID 686971, 2013;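 note: potency is the fitted concentration of half-maximal effect; 0% = DMSO wells and -100% = cell-free medium wells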
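Viability of IDH1-knockdown HT-1080 fibrosarcoma cells was assessed by CellTiter-Glo after 48 h at 37 °C with titrated compound; concentration-effect curves were classified by fit quality and response size.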
TDP1 cell noCPT: qHTS for Inhibitors of human tyrosyl-DNA phosphodiesterase 1 (TDP1): qHTS in cells in absence of CPT | Potency, µM (doses to about 46.2 µM), for inactives: at the highest dose activity change, negative = growth inhibition, most hits filed as inhibitors | DT40 Tdp1-/- hTDP1 cells, no CPT, ATP luminescence, 48 h | 420,000 tested, 15% active; note: potency is the fitted concentration of half-maximal effect; nearly all actives have a fitted effect of over 55% in size
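Readout: luminescence from CellTiter-Glo after 30 min in the dark at RT. Cells: DT40 Tdp1-/- with stable hTDP1, 400/well. Exposure: compounds alone, ≥48 hr, 37 °C.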
HT1080NT lethal: qHTS for induction of synthetic lethality in tumor cells producing 2HG: qHTS for the HT-1080-NT fibrosarcoma cell line; AID 686970, 2013; HT-1080-NT fibrosarcoma viability, CellTiter-Glo ATP luminescence, 48 h; 360,000 tested, 1.6% active; Potency, µM (series often up to 46.1 µM), without a hit: at the highest dose activity, negative = less viability, usual class: cytotoxic;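 note: NT is the 2HG producing partner of a matched IDH1 knockdown line; potency is the fitted concentration of half-maximal effect; 0% = DMSO-treated cells and -100% = media-only wells without cells; nearly all actives have a fitted effect of over 55% in size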
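Read-out is CellTiter-Glo luminescence after 10 minutes at room temperature, following 48 hours' compound treatment of HT-1080-NT cells (750 cells/well, RPMI, 5% FBS, 37 degrees C).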
DT40 TDP1 CPT: qHTS for Inhibitors of human tyrosyl-DNA phosphodiesterase 1 (TDP1): qHTS in cells in presence of CPT; chicken DT40 Tdp1-/-;hTDP1 cells + 20 nM CPT, ATP luminescence, 48 h; AID 686979, 2013; 420,000 tested, 12% active; Potency, µM (series often up to 46.2 µM), without a hit: at the highest dose activity change, negative = growth inhibition, usual class: inhibitors; note: potency is the fitted concentration of half-maximal effect; nearly all actives have a fitted effect of over 55% in size
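Cell growth measured by CellTiter-Glo luminescence after a minimum 48 h, 37 C compound exposure with 20 nM CPT in Tdp1-knockout DT40 cells stably expressing hTDP1, seeded 400/well; qHTS titration format.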
IL1B secr inh: qHTS for Inhibitors of Inflammasome Signaling: IL-1-beta AlphaLISA Primary Screen | 360,000 tested, 4.7% active | THP-1 LPS/ATP IL-1B secretion, AlphaLISA, 16 h; active compounds read low | activity change, % at 57.5 µM; in the data active = activity change below about -50%; inconclusive = mostly about -30% to -49%
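Secreted IL-1B measured by AlphaLISA bead assay after 16 h compound exposure of THP-1 cells; compounds (final up to 57.5 uM) added 1 h before LPS (250 ng/mL) and ATP (1.25 mM) stimulation; lower signal means less secretion.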
Numbers without * were called inactive; ? = inconclusive; / = no result shown; ! = a repeat was not active; [ ] = remark or other dose. Unless noted, calls come from the whole dose curve; as a rule, active = well fitted curve in the direction sought with a large enough effect; inconclusive = small, poorly fitted or top-dose-only effect, or another doubt; inactive = no such curve, though single readings can be large; an effect the other way counts as inactive or inconclusive. Unless noted, % is set by controls: 0 for no effect and ±100 for the full control effect.

SMILES | HT1080 IDH1KD tx | TDP1 cell noCPT | HT1080NT lethal | DT40 TDP1 CPT | IL1B secr inh
COc1ccc(NS(=O)(=O)c2ccc(C)c(C(=O)NC3CCN(Cc4ccccc4)CC3)c2)cc1 | -17% | ? | -3% | 16µM* | 12
CCOc1ccc(NC(=O)c2ccc3c(=O)n4c(nc3c2)CCCCC4)cc1 | 0% | ? | 11% | ? | 24
COc1ccccc1NC(=O)C12CCC(C)(C(=O)C1)C2(C)C (stereo unspecified) | -1% | 0% | -1% | -28% | 4
CCOC(=O)c1cc(CC)sc1NC(=O)c1ccc(N2C(=O)CCC2=O)cc1 | 5% | -15% | 14% | 1% | -13
Cc1ccc(SC2=NS(=O)(=O)c3ccccc32)c(C)c1 | / | 1.3µM* | / | 1.4µM* | /
COc1ccc(NC(=O)C2Cc3c(-c4ccc(NC(C)=O)cc4)ccnc3O2)cn1 (stereo unspecified) | ? | 12µM* | ? | 8.2µM* | -22
CCN1CCN(c2ccc(NC(=O)CCc3c(C)nc4c(-c5ccc(F)cc5)c(C)nn4c3C)cc2)CC1 | -27% | 5.8µM* | -6% | 10µM* | ?
CCN(C(=O)COC(=O)C1CCN(S(=O)(=O)c2ccc3c(c2)OCCO3)CC1)C1CCCCC1 | 5% | -1% | 8% | 16% | 28
O=C(c1ccc2ncsc2c1)N1CCN(c2cccc(C(F)(F)F)c2)CC1 | 8.2µM* | 1.5µM* | 8.2µM* | 2.9µM* | 17
CC(C)N(CCO)Cc1nc(N2CCOCC2)c2cc(Cl)ccc2n1 | / | 21µM* | / | ? | /
CCn1cc2nc(SCc3cccc(OC)c3)n(Cc3ccc(Cl)cc3)c(=O)c2n1 | / | 13µM* | / | 16µM* | /
COc1cccc(NC(=O)Cn2nc(Cc3cccnc3)c3ccccc3c2=O)c1 | 4% | ? | 6% | -7% | ?
O=C(O)c1cccc(N/N=C/c2cccnc2)c1 | -10% | ? | -13% | 5% | 7
CC(C)n1cnc2c(NCc3ccccc3)cc(N[C@H](C)CO)cc21 | 23µM* | 4.6µM* | 23µM* | 2.3µM* | 110
CC(C)NC(NC(=O)/C=C/c1ccccc1)C(Cl)(Cl)Cl (stereo unspecified) | -21% | ? | -9% | -3% | -10
ClCCn1cnc2c(SCc3ccccc3)ncnc21 | ? | 1.8µM* | 1% | ? | -55*
CCOC(=O)c1c(NC(=O)CN2CCN(C)CC2)sc(C(=O)Nc2ccccc2)c1C | 23µM* | ? | ? | ? | -162*
CCn1c(=NC(=O)c2ccc(S(=O)(=O)N3CCCCC3)cc2)sc2cccc(OC)c21 | / | 1.5µM* | / | 2.6µM* | /
CCC(=O)N/C(N)=N/c1nc(C)c2cc(OC)ccc2n1 | ? | 12µM* | 7%[9.24 µM] | 13µM* | -66*
CCCNC(=O)C(Cc1ccc(Cl)cc1)NC(=O)c1ccc(-c2ccccc2)cc1 (stereo unspecified) | 10% | 6.5µM* | -1% | 8.2µM* | -7
CN(CC(=O)Nc1ccc(Cl)c(C(F)(F)F)c1)C(=O)CCCNC(=O)c1ccc(Cl)cc1 | ? | 15µM* | ? | 21µM* | -22
Cc1ccccc1-c1nc(CN2CCC(C(=O)NC3CCN(Cc4ccccc4)CC3)CC2)c(C)o1 | -3% | ? | 0% | 21µM* | -8
CC1(Oc2ccc(Cl)cc2)CCN(Cc2ccc(OC(F)(F)F)cc2)C1 (stereo unspecified) | 29% | -11% | 1% | ? | -81*
CC(=O)N1CCc2c(sc3c2c(=O)n(Cc2ccccc2)c(=O)n3Cc2cc(C)ccc2C)C1 | / | 21µM* | / | 16µM* | /
COC(=O)Cc1[nH]nc2c1C1(C(=O)N(Cc3ccccc3)c3ccccc31)C(C#N)=C(N)O2 (stereo unspecified) | 6% | -7% | 12% | -9% | -16
SMILES | HT1080 IDH1KD tx | TDP1 cell noCPT | HT1080NT lethal | DT40 TDP1 CPT | IL1B secr inh
CCc1ccc(NC(=O)CCc2nnc3n(C)c(=O)c4sccc4n23)cc1 | / | ? | / | -11% | /
O=C(CCc1nnc2ccc(N3CCCC3)nn12)Nc1ccc(F)cc1F | 6% | -30% | 5% | 0% | -6
O=C1CCCCN1CCC(=O)N1CCCC(Nc2ccc(F)c(F)c2)C1 (stereo unspecified) | 20% | 9% | 16% | -2% | 1
CCOC(=O)c1oc2cccc(OCC(O)CNC(C)C)c2c1C (stereo unspecified) | ? | ? | ? | 21µM* | -50*
O=[N+]([O-])c1ccc(S(=O)(=O)Nc2nnc(C3CCCCC3)s2)cc1 | -7% | -27% | -11% | -25% | 11
Cc1ccccc1NC(=O)CSc1nnc(-c2ccco2)n1N | 6% | 0% | 18% | -2% | -4
Cc1cccc(-n2c(N)c(C(=O)NCCN3CCOCC3)c3nc4ccccc4nc32)c1 | ? | 18µM* | ? | ? | -64*
COc1ccc(-c2ccc(C(=O)NCc3ccc(C(F)(F)F)cc3)c3occc23)c(C)c1 | ? | 16µM* | ? | 18µM* | -22
COc1cccc(CC(NC(C)=O)C(=O)NC2CCN(C(=O)C3CCCCC3)CC2)c1OC (stereo unspecified) | 9% | -3% | 20% | 1% | 14
Cc1cc2nc(SCCOC(=O)Nc3ccc(Cl)cc3)nc(C)c2cc1C | 10% | ? | 10% | ? | 16
Nc1c(N(CCC2=CCCCC2)C(=O)Cc2ccc(F)cc2)c(=O)[nH]c(=O)n1Cc1ccccc1 | -7% | ? | -4% | ? | 7
Cc1ccccc1NC(=O)CSc1nnc(-c2cccc(Cl)c2)o1 | / | -1% | / | -12% | /
COC(=O)c1ccncc1C(=O)Nc1ccc(Oc2ncc(C(F)(F)F)cc2Cl)cc1 | 4% | -17% | 6% | 2% | 22
O=C(NC(=S)NCCO)c1cn(-c2ccccc2)nc1-c1ccccc1 | 17% | -19% | 23% | -22% | -4
COc1ccccc1CN1CC(C(=O)N2CCOCC2)CCC1=O (stereo unspecified) | 8% | 18% | -2% | -5% | -2
CCCCCCCCCC[n+]1cccc(Br)c1 | / | 5µM* | / | 1.4µM* | /
